Most compounds without a hit are left out; they make up all but 1.2% or so of the library.
CtBP-E1A inh – blocks the CtBP interaction with E1A; AlphaScreen GST-E1A/His-CtBP binding, 1536-well; stronger effect = lower value; activity change, % (test concentration not listed); actives 0.49% (n = 340,000); in the data active = activity change below about -65%; inconclusive = mostly about -30% to -63%
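GST-E1A and His-tagged CtBP (125 nM each as 5X stock) were preincubated with pin-transferred compound for 2 h at 37 °C in the dark, then glutathione donor and nickel acceptor beads were added for 1 h before AlphaScreen reading.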
L3MBTL1 block – L3MBTL1 (human) inhibition; Potency, µM (series often up to 57.1 µM), for inactives: at the highest dose activity, negative = inhibition, usual class: inhibitors; AID 485360; AlphaScreen L3MBTL1–H3K9me1 peptide binding; actives 0.66% (n = 230,000); also: potency is read from the fitted curve at half-maximal effect; nearly all actives have a fitted effect of over 60% in size
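AlphaScreen proximity signal between nickel-chelate acceptor and streptavidin donor beads (final 10 ug/mL) reports binding of 50 nM L3MBTL1 to 75 nM biotin-H3 K9me1 peptide; complex incubated with compounds 30 min at room temperature; cefsulodin titration as control.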
Eya2 inh – Eya2 (human) phosphatase inhibition; actives 0.006% (n = 330,000); Potency, µM (titrated, usually from 76.9 µM), for inactives: top-dose activity, negative = inhibition, most hits filed as inhibitors; recombinant Eya2, OMFP fluorescence dephosphorylation (OMFP is methylfluorescein phosphate); AID 488837; also: potency is read from the fitted curve at half-maximal effect
Target sequence (O00167 whole entry, looked up): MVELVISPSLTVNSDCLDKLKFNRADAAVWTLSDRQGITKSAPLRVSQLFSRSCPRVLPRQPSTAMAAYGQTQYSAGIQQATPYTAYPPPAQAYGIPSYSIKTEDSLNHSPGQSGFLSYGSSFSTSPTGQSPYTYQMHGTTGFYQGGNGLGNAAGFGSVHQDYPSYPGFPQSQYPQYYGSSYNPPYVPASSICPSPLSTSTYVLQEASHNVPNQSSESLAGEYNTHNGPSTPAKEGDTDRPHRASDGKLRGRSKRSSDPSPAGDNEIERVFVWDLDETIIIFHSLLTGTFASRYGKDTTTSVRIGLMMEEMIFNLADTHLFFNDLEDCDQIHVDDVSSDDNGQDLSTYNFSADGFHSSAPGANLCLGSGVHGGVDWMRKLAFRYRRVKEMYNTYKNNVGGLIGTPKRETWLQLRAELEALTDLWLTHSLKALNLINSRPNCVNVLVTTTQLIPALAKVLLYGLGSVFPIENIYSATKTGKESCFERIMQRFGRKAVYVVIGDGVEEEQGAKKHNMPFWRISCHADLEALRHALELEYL
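Eya2 (0.2 uM) preincubated 10 min at ambient with compound, then OMFP substrate added at 50 uM; 10 min reaction in 50 mM HEPES pH 7.5, 50 mM NaCl, 5 uM MgCl2, 0.05% BSA, 1 mM DTT. Fluorescence read at Ex 485/Em 525 nm.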
uPA generation – cell surface uPA generation inhibition; cell surface uPA generation assay, qHTS; Potency, µM (doses to about 38.3 µM), for the others: top-dose activity change, negative = inhibition, most hits filed as inhibitors; actives 0.31% (n = 330,000); active = well fitted inhibition curve with a large enough effect; inconclusive = small, poorly fitted or top-dose-only effect; inactive = no such curve, though single readings can be large or run the other way; tested in mouse RAW 264.7 cells; also: potency is read from the fitted curve at half-maximal effect; nearly all actives have a fitted effect of over 55% in size
Six1-Eya2 blk – blocks human Six1 binding to Eya2; activity change, % (test concentration not listed); AlphaScreen GST-Six1/His-Eya2 binding, biochemical; stronger effect = lower value; actives 0.56% (n = 360,000); in the data active = activity change below about -65%; inconclusive = mostly about -30% to -63%
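Homogeneous AlphaScreen proximity assay pairing GST-Six1 with His-tagged Eya2 (added as 5X mix: 250 nM and 500 nM) in 50 mM Tris pH 8.0, 300 mM NaCl, 1 mM TCEP. Glutathione donor and nickel acceptor beads; 1 h, 37 °C, dark.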
USP2a inh – inhibitors of human ubiquitin-specific protease USP2a. Potency, µM (doses to about 38.3 µM), without a hit: at the highest dose activity change, negative = inhibition, usual class: inhibitors. USP2 core, Ub-CHOP2 coupled fluorogenic reporter, 485/531. actives 0.01% (n = 330,000). O75604;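 also: potency is read from the fitted curve at half-maximal effect; plate controls were DMSO wells for no effect and full inhibition by NEM control for full effect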
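Deubiquitinase activity read as fluorescence (485/531 nm) after Ub-CHOP2 cleavage activates the enterokinase reporter on its substrate; USP2 core 10nM, Ub-CHOP2 and substrate 25nM each, 30min compound preincubation then 60min RT; data normalized to NEM, curves fitted.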
* hit, by the source's call; u = inconclusive; x = no result shown; [ ] = dose if it differs, or a comment. Unless noted, calls follow the shape of the dose curve; as a rule, active = well fitted curve in the direction sought with a large enough effect; inconclusive = small, poorly fitted or top-dose-only effect, or another doubt; inactive = no such curve, though single readings can be large; an effect the other way counts as inactive or inconclusive. Unless noted, % is scaled to controls: 0 for no effect and ±100 for the full control effect.

SMILES | CtBP-E1A inh | L3MBTL1 block | Eya2 inh | uPA generation | Six1-Eya2 blk | USP2a inh
O=C(CNC(=O)c1cccc(F)c1)N/N=C/c1cc(Br)ccc1OC(=O)/C=C/c1ccco1 | -88* | u | -11% | u | -88* | -3%
Cc1cn([C@H]2C[C@H](O)[C@@H](CNCc3cnc(N4CCOCC4)nc3)O2)c(=O)[nH]c1=O | 0 | x | x | x | 6 | x
CC(C)(C)c1nnc(N/N=C/c2cc(Br)ccc2O)n(N)c1=O | -94* | u | -5% | -4% | -90* | -1%
Nc1nc(=S)c2ncn(C3OC(CO)C(O)C3O)c2[nH]1 (centres undefined) | u | 25µM* | 14% | 5% | u | 5%
CCOC(=O)c1ccc(-c2c(-c3ccccc3OC)sc3cc4c(cc23)OCO4)cc1F | -19 | 3% | -8% | 5.6µM* | 9 | -6%
COc1ccc(Nc2nc(C)nc3sc4c(c23)CCC4)cc1O | -9 | -3% | 7% | -5% | -3 | 0%
Cn1cccc1/C=C1\SC(=Nc2ccccc2)NC1=O | x | -20% | 6% | 1.4µM* | -5 | 0%
CCOc1ccc(NC(=O)c2cc(F)c(F)cc2Cl)cc1OCC | -97* | 27% | 4% | 2% | -6 | -1%
CN(C)CCOC(=O)c1ccc2[nH]c3c(c2c1)CSCC3 | -4 | x | -8% | -4% | -9 | -1%
O=C1NC(=Nc2ccc3ccccc3c2)S/C1=C/c1ccco1 | 1 | 28µM* | 13% | 21% | -5 | u
O=S(=O)(c1ccc(-c2ccon2)s1)N1CCN(c2ccncc2)CC1 | 0 | x | -2% | 1% | -2 | 0%
COCCN(Cc1cc2ccc(C)cc2[nH]c1=O)S(=O)(=O)c1ccccc1 | 5 | x | 17% | 1% | 9 | 1%
Cc1cnc(C=NNC(N)=S)c2cccc(N)c12 | -2 | x | x | -7% | -79* | x
CC(=O)NC(c1cc(F)c2cccnc2c1O)C1CC1 (centres undefined) | x | u | -11% | u | x | -1%
O=C(O)/C=C/c1cccnc1 | 2 | 9% | -17% | 8% | -19 | 1%
O=C(O)c1ccc(NC2=C/C(=N/S(=O)(=O)c3ccccc3)c3ccccc3C2=O)cc1 | u | x | -8% | -7% | u | 4%
COC(C/C=C/[C@H](O)[C@@H](C)OCc1ccccc1)OC | 11 | x | x | 4% | 2 | x
Cc1[nH]c(=O)[nH]c1C(=O)CCCCC(=O)OCC(=O)Nc1ccccn1 | -9 | 0.71µM* | -15% | 1% | -1 | -1%
Cc1ccc(O)c(N)c1 | -10 | -11% | 4% | 2.8µM* | 1 | -4%
Cc1ccc(-c2nc(CN(Cc3c(C)nn(C)c3C)C(C)C)c(C)o2)o1 | -6 | -4% | 4% | x | -90* | -2%
Cc1ccc(OCC(=O)N/N=C/c2cn(C)c3ccccc23)cc1 | 6 | x | -2% | -12% | 0 | 0%
Cc1nc(-c2ccccc2)sc1C(=O)NN | x | 17% | 2% | 10µM* | -9 | 6%
O=C(O)C1=C(C2CCCCC2)C(=O)c2ccccc21 | -15 | x | x | -2% | 25 | x
Cc1ccc(C)c(NC(=O)CSc2cccc3cccnc23)c1 | 0 | 8% | -11% | 5% | -12 | 1%
O=C(NCc1cc(Br)cc(Br)c1OC(=O)c1ccccc1[N+](=O)[O-])c1ccccc1 | u | -12% | -7% | -3% | -72* | -1%
SMILES | CtBP-E1A inh | L3MBTL1 block | Eya2 inh | uPA generation | Six1-Eya2 blk | USP2a inh
COc1ccc(-c2nn3c(-c4ccco4)nnc3s2)cc1OC | -86* | -4% | -12% | -9% | -78* | -3%
COCC(=O)N1CCC(Oc2ccc(C(=O)N3CCCCC3COC)cc2)CC1 (centres undefined) | -7 | x | -13% | 5% | 4 | 1%
COc1ccc(Cc2nnc(N/N=C/c3ccc(O)cc3O)[nH]c2=O)cc1OC | -93* | 3.5µM* | -1% | -5% | -88* | 5%
CCc1ccccc1NC(=O)c1cccc(NC(=O)/C=C/c2ccco2)c1 | -4 | -13% | 6% | -8% | -21 | -6%
CN(CC1COc2ccccc2O1)C(=O)CSc1ncnc2sccc12 (centres undefined) | 5 | 1% | 8% | -13% | 10 | 1%
O=C(Cc1ccccc1)NC(CSSCC(NC(=O)Cc1ccccc1)C(=O)O)C(=O)O (centres undefined) | 7 | x | x | 0% | 7 | x

Screens from PubChem.
